Where “and” joins values, the source holds several entries; their conditions need not be identical. Equal values may be shown once. Results filed as inconclusive are left out. Calls of active or inactive are those of the source. Unless noted, calls come from the whole dose curve; as a rule, active = well fitted activation curve with a large enough effect; inconclusive = small, poorly fitted or top-dose-only effect, or another doubt; inactive = no such curve, though single readings can be large or run the other way.
test: Cell Proliferation Assay against the TMD8 Cell Line (Caspase readout at 8 hrs) (AID 651713); details: TMD8 lymphoma cells, caspase activation luminescence; series mostly up to 46.1 µM; caspase activation: at the top concentration;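 for caspase activation: 0% = DMSO and 100% = 9.2 µM bortezomib caspase signal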
Procedure, shortened: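 Apoptosis read-out: Caspase-Glo luminescence after 8 h compound exposure of TMD8 lymphoma cells at 37C, 5% CO2. Signals were normalized as percent activity between DMSO and bortezomib (9.2 uM final) controls.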
Potency is the fitted concentration of half-maximal effect.

| SMILES | caspase activation | Potency |
| --- | --- | --- |
| C[C@@H]1[C@@H](C(=O)C[C@H]2O[C@@H]3O[C@]4(C)CC[C@@H]5[C@H](C)CC[C@@H]([C@H]2C)[C@@]35OO4)O[C@@H]2O[C@]3(C)CC[C@H]4[C@H](C)CC[C@@H]1[C@@]24OO3 | -53.8% (inactive) | – |
| CN(C)CCN(C)CCc1ccc(Cl)c(Cl)c1 | 13.5% (inactive) | – |
| Cc1sc2c(c1C)C(c1ccc(Cl)cc1)=N[C@@H](CC(=O)OC(C)(C)C)c1nnc(C)n1-2 | – | 23.5 µM (active) |
| O=C(O)C(=O)c1cn(Cc2ccccc2)c2ccc(-c3ccc(OC(F)(F)F)cc3)cc12 | 14.9% (inactive) | – |
| COc1cc(Nc2c(C#N)cnc3cc(OCCCN4CCN(C)CC4)c(OC)cc23)c(Cl)cc1Cl | – | 20.9 µM (active) |
| CO[C@@H](C(=O)N1Cc2[nH]nc(NC(=O)c3ccc(N4CCN(C)CC4)cc3)c2C1)c1ccccc1 | – | 16.6 µM (active) |
| CNC(=O)c1ccc(N2C(=S)N(c3ccc(C#N)c(C(F)(F)F)c3)C(=O)C23CCC3)cc1F | 0.399% (inactive) | – |
| Cc1cc(SCc2sc(-c3ccc(C(F)(F)F)c(F)c3)nc2C)ccc1OCC(=O)O | 4.5% (inactive) | – |
| CCCCC/C=C\C/C=C\C/C=C\C/C=C\CCCC(=O)NC1CC1 | 7.36% (inactive) | – |
| C[C@]12CCC(=O)C(O)=C1CC[C@@H]1[C@@H]2CC[C@]2(C)C(=O)CC[C@@H]12 | 1.58% (inactive) | – |
| C[C@@H]1[C@@H](CC(C[C@H]2O[C@@H]3O[C@]4(C)CC[C@@H]5[C@H](C)CC[C@@H]([C@H]2C)[C@@]35OO4)C[S+](=O)([O-])c2ccc(COC(=O)N(C)C)cc2)O[C@@H]2O[C@]3(C)CC[C@H]4[C@H](C)CC[C@@H]1[C@@]24OO3 (some centres undefined) | -32.1% (inactive) | – |

test: qHTS assay for small molecule agonists of the antioxidant response element (ARE) signaling pathway (AID 651741; active = well fitted activation curve with a large enough effect in the signal ratio; the % refers to the signal ratio; for activation: % of control where 0% means no effect); details: HepG2 ARE-bla reporter, beta-lactamase FRET ratio, 16 h; series mostly up to 96 µM; activation: at the top concentration
Procedure, shortened: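 Reporter: beta-lactamase under ARE, stably in HepG2. Exposure: 16 h, 37 C, compounds delivered in DMSO by pin tool after 5 h cell preincubation. Readout: FRET substrate fluorescence after 2 h at RT.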

| SMILES | Potency | activation |
| --- | --- | --- |
| C[C@]12C/C(=C/O)C(=O)C[C@@H]1CC[C@@H]1[C@@H]2CC[C@@]2(C)[C@H]1CC[C@]2(C)O | 6.86 µM (active) and 7.5 µM (active) | – |
| OCCOc1ccccc1 | inactive | – |
| CCOP(=S)(OCC)Oc1cc(C)nc(C(C)C)n1 | inactive | – |
| Oc1cc(Cl)ccc1Oc1ccc(Cl)cc1Cl | 54.5 µM (active) | – |
| Oc1cccc2cccnc12 | 37.6 µM (active) and 66.8 µM (active) | – |
| CC(C)C(=O)Nc1ccc([N+](=O)[O-])c(C(F)(F)F)c1 | 61.1 µM (active) and 66.8 µM (active) | – |
| CC(=O)Oc1ccccc1C(=O)Nc1ncc([N+](=O)[O-])s1 | 18.8 µM (active) | – |
| O=c1oc2ccccc2c(O)c1C(CC(O)c1ccc(-c2ccc(Br)cc2)cc1)c1ccccc1 (centres undefined) | 27.3 µM (active) | – |
| NC(=Nc1ccccc1)Nc1ccccc1 | 19.3 µM (active) and 18.8 µM (active) | – |
| N[C@@H](Cc1ccc(N(CCCl)CCCl)cc1)C(=O)O | 54.5 µM (active) and 42.2 µM (active) | – |
| c1ccc2c(c1)Nc1ccccc1S2 | 54.5 µM (active) | – |
| CC(COc1ccccc1)N(CCCl)Cc1ccccc1 (centres undefined) | 48.6 µM (active) and 42.2 µM (active) | – |
| Oc1ccc(Cl)cc1Cc1ccccc1 | 54.5 µM (active) and 42.2 µM (active) | – |
| Cc1cc(SCc2sc(-c3ccc(C(F)(F)F)c(F)c3)nc2C)ccc1OCC(=O)O | 68.6 µM (active) | – |
| COc1cc2c(c(OC)c1OC)-c1ccc(OC)c(=O)cc1[C@@H](NC(C)=O)CC2 | 0.075 µM (active) | – |
| NCC(O)c1ccc(O)cc1 (centres undefined) | – | 0.637% (inactive) |
| C[C@]12CCC(=O)C(O)=C1CC[C@@H]1[C@@H]2CC[C@]2(C)C(=O)CC[C@@H]12 | – | 7.83% (inactive) |
| Oc1ccccc1-c1ccccc1 | 54.5 µM (active) and 398 µM (active) and 30.6 µM (active) | – |
